# Laboratory results published in PubChem BioAssay (NCATS).
# Inconclusive results are not listed. Where a call stands in place of a potency, no number is given. A number with no mark means an inactive call. The source made the active and inactive calls. The call rests on the fitted dose curve.
# Test: Cytotoxicity counterscreen for inhibitors of SARS-CoV-2 cell entry (AID 1645845); further: nearly all actives have a fitted effect of over 50% in size
# Settings: cell viability (SARS-CoV-2 entry assay cells); series mostly up to 57.1 µM; activity change, negative = cytotoxicity: at the top concentration
# Source text: Assay Provider: Wei Zheng, Ph.D.
# National Center for Advancing Translational Sciences, National Institute of Health, Rockville, MD.
# SARS-CoV-2 spike protein, within the viral envelope, mediates viral attachment and infection of host cells. The SARS-CoV-2 spike protein specifically binds to the host receptor ACE2 (Angiotensin-converting enzyme 2). This interaction promotes endocytosis of the viral particle, additional events lead to viral-host cell membrane fusion and release of the viral contents, allowing viral replication.
# While SARS-CoV-2 requires BSL-3 facilities for live virus work, pseudo-typed partices (PP) that incorporate SARS-CoV-2 spike proteins without replication elements could facilitate studies on viral entry mechanisms in a BSL-2 setting. This PP cell entry assay could also enable screening of small molecule compound libraries in BSL-2 setting to identify inhibitors of SARS-CoV-2 cell entry. To eliminate false positive compounds, ATP content cytotoxicity assay was screened in the same cell line.
# SEQUENCE No. (e.g., 1, 2, 3, etc.); […] (e.g., Cells, Incubation, Reagent, etc.); VALUE and DESCRIPTION.
# 1. Cells. Seed 1500 HEK293-ACE2 cells (Expi293F with stable expression of human ACE2) in 2 uL/well media (DMEM, 10% FBS, 1x L-glutamine, 1x Pen/Strep, 1 ug/ml puromycin) in white 1536-well assay plates (Greiner #782073).
# 2. Incubation. Incubate at 37 C with 5% CO2 overnight (~16 h).
# 3. Compounds. Dispense 23 nL/well compounds in DMSO via pin transfer.
# 4. Incubation. Incubate for 1 h at 37C 5% CO2.
# 5. Reagent. Dispense 2 uL/well of media (DMEM, 10% FBS, 1x L-glutamine, 1x Pen/Strep, 1 ug/ml puromycin).
# 6. Incubation. Incubate at for 48h at 37C 5% CO2
# 7. Reagent. Dispense 4 uL/well of ATPLite 1step luminescence assay reagent (PerkinElmer #6016739).
# 8. Incubation. Incubate for 15 min at room temperature.
# 9. Detection. Read luminescence signal (Viewlux plate reader, PerkinElmer). Data was normalized with wells containing cells as 100%, and wells without cells (media only control) as 0%.
# Potency means the concentration at half of the fitted maximal effect.
Structure (SMILES),"activity change, negative = cytotoxicity",outcome,Potency
Clc1ccccc1C(c1ccccc1)(c1ccccc1)n1cccn1,-9.79%,–,–
COC(=O)[C@@H](N)CCCN=C(N)N[N+](=O)[O-],–,inactive,–
Cn1cc(-c2ccc3nnc(C(F)(F)c4ccc5ncccc5c4)n3n2)cn1,–,inactive,–
CCNC(=O)c1noc(-c2cc(C(C)C)c(O)cc2O)c1-c1ccc(CN2CCOCC2)cc1,-8.08%,–,–
CCCCCCCCCCC(CO)CCCCCCCC (stereo not given),-9.49%,–,–
COc1c(N2CCNC(C)C2)c(F)cc2c(=O)c(C(=O)O)cn(C3CC3)c12 (stereo not given),–,–,inactive
Cn1cc(-c2[nH]c3cc(NC(=O)[C@H](N)C4CCCCC4)cc4c3c2C=NNC4=O)cn1,–,–,15.8 µM (active)
O=C(O)CCC1CCC(c2cc(F)ccc2F)(S(=O)(=O)c2ccc(Cl)cc2)CC1 (stereo not given),-13.2%,–,–
COc1ccccc1[C@H](c1cccc2ccccc12)[C@@](C)(C#N)C(=O)N1CCC(c2cccc(C(F)(F)F)c2)CC1,3.01%,–,–
CCOc1cc2ncc(C#N)c(Nc3ccc(OCc4ccccn4)c(Cl)c3)c2cc1NC(=O)/C=C/CN(C)C,–,–,inactive
N#C/C(=C1\SCC(c2ccccc2Cl)S1)n1ccnc1 (stereo not given),-12.6%,–,–
CCNC(=O)C[C@@H]1N=C(c2ccc(Cl)cc2)c2cc(OC)ccc2-n2c(C)nnc21,-1.19%,–,–
COc1ccc(N(C(=O)Oc2c(C)cccc2C)c2ccnc(Nc3ccc(N4CCN(C)CC4)cc3)n2)c(OC)c1,–,inactive,–
Nc1nc2c(ncn2CCC(CO)CO)c(=O)[nH]1,–,inactive,–
CCN(CC)CCn1c(=O)c(Cc2ccc(OC)cc2)nc2ccccc21,–,inactive,–
Nc1ccccc1NC(=O)c1ccc(CNC(=O)OCc2cccnc2)cc1,-28%,–,–
CC1(C)CCC(c2ccc(Cl)cc2)=C(CN2CCN(c3ccc(C(=O)NS(=O)(=O)c4ccc(N[C@H](CCN5CCOCC5)CSc5ccccc5)c(S(=O)(=O)C(F)(F)F)c4)cc3)CC2)C1,-19.7%,–,–
COc1cc(Nc2ncc(F)c(Nc3ccc4c(n3)NC(=O)C(C)(C)O4)n2)cc(OC)c1OC,1.68%,–,–
O=c1[nH]c(-c2ccc(C(F)(F)F)cc2)nc2c1CSCC2,–,inactive,–
Cc1c(C)c2c(c(C)c1OC(=O)c1cccnc1)CC[C@@](C)(CCC[C@H](C)CCC[C@H](C)CCCC(C)C)O2,–,inactive,–

Structure (SMILES),"activity change, negative = cytotoxicity",outcome,Potency
CC[C@@H](C(N)=O)N1CCCC1=O,–,inactive,–
Cc1cn(-c2cc(NC(=O)c3ccc(C)c(Nc4nccc(-c5cccnc5)n4)c3)cc(C(F)(F)F)c2)cn1,–,–,inactive
CCCCCCCC(=O)OCC(O)CO (stereo not given),-2.79%,–,–
Cc1cc(Nc2nc(N[C@@H](C)c3ncc(F)cn3)ncc2Cl)n[nH]1,-17.9%,–,–
CC(C)c1onc(-c2c(Cl)cccc2Cl)c1COc1ccc(/C=C/c2cccc(C(=O)O)c2)c(Cl)c1,–,inactive,–
NC(=O)c1ccc(-c2nc(-c3ccc4c(c3)OCO4)c(-c3ccccn3)[nH]2)cc1,–,inactive,–
COc1ncnc(NS(=O)(=O)c2ccc(N)cc2)c1OC,–,–,inactive
Cn1c(=O)c(F)c(Nc2ccc(I)cc2F)c2c(=O)n(C[C@@H](O)CO)cnc21,–,inactive,–
CCCn1c(=O)c2[nH]c(C34CC5CC3C[C@@H](C5)C4)nc2n(CCC)c1=O,–,inactive,–
CC1=C(C/C=C(\C)CCC[C@H](C)CCC[C@H](C)CCCC(C)C)C(=O)c2ccccc2C1=O,1.4%,–,–
CCc1c(C(=O)C(N)=O)c2c(OCC(=O)O)cccc2n1Cc1ccccc1,–,inactive,–
CC(=O)Nc1ccc(OC[C@](C)(O)C(=O)Nc2ccc([N+](=O)[O-])c(C(F)(F)F)c2)cc1,–,inactive,–
O=C(O)[C@@H](c1ccc(OCc2ccc3ccccc3n2)cc1)C1CCCC1,–,inactive,–
CCCCOCCOc1nc(-c2ccc(C(=O)O)c(F)c2)sc1C,-1.28%,–,–
CN(C(=O)C(Cl)Cl)c1ccc(OC(=O)c2ccco2)cc1,1.42%,–,–
C=CC(=O)Nc1cc2c(Nc3ccc(F)c(Cl)c3)ncnc2cc1C#CC(C)(C)N1CCN(C)CC1,–,–,25.1 µM (active)
NC(CO)C(=O)NNCc1ccc(O)c(O)c1O (stereo not given),–,inactive,–
CCCCC(CC)COC(=O)/C=C/c1ccc(OC)cc1 (stereo not given),-5.66%,–,–
O=C(O)[C@H](Cc1c[nH]c2ccccc12)N1C(=O)c2ccccc2C1=O,-5.34%,–,–
c1ccc(C2(c3ccccc3)CC2C2=NCCN2)cc1 (stereo not given),–,inactive,–
